Measurements published in PubChem BioAssay AID1850 (Southern Research Specialized Biocontainment Screening …, 2009).
About 1,000 (0.32%) of roughly 310,000 compounds were called active. The rule behind the calls is not given here. The list is a sample of the results. Results with a measured potency or affinity are listed apart.

Assay: Inhibition of PhoP regulon, Salmonella typhi GFP reporter cells, confirmation, 4 h (AID 1850);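 note: 0% = induced wells with vehicle and 100% = uninduced wells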
Conditions: Salmonella Typhi PhoP-promoter GFP reporter, fluorescence, at 50 µM, active compounds read high

SMILES	inhibition
Cc1ccc(-c2nnn(CC(=O)Nc3ccccc3N3CCOCC3)n2)cc1	-3.19% (inactive)
COC(=O)C(O)(c1ccc(N(C)C(=O)OC(C)C)cc1)C(F)(F)F (stereo not given)	0.83% (inactive)
CCOc1ccc(S(=O)(=O)N(C)c2ccc(OCC(=O)NC3=NCCS3)cc2)cc1	-20.3% (inactive)
O=C(Nc1cccnc1Cl)c1cc(-c2ccc(F)cc2)on1	5.5% (inactive)
CCN(CCn1cccn1)C(=O)c1cc(COc2ccc(F)c(F)c2)on1	6.34% (inactive)
CCOC(=O)c1nc2c(=O)n(C)c(=O)n(C)c2n(C)c1=O	2.99% (inactive)
Cc1cccc(NC(=O)CSc2nnc(NC(=O)C3CC3)s2)c1C	3.53% (inactive)
O=C(Cc1ccc(Cl)cc1)NNC(=S)NC(=O)c1cccs1	11.9% (inactive)
O=C(Cc1ccccc1)NNC(=O)c1cccs1	6.4% (inactive)
O=C(NC(=S)NNC(=O)c1ccco1)c1ccc(F)cc1	0.37% (inactive)
O=C(NC(=S)NNC(=O)c1ccco1)c1ccccc1	21.3% (inactive)
CC(=O)N1CCN(c2ccccc2NC(=O)Cc2ccc(Cl)cc2)CC1	-3.34% (inactive)
COC(=O)C(Cc1ccc(O)cc1)NC(=O)CCNC(=O)c1ccco1 (stereo not given)	-6.89% (inactive)
CCCc1cc(CN(C)C(=O)CC2C(=O)NCCN2Cc2ccccc2C)[nH]n1 (stereo not given)	-5.02% (inactive)
CC(NS(=O)(=O)c1ccccc1)C(=O)NCc1ccco1 (stereo not given)	4.53% (inactive)
Cc1ccc(Nc2cc(C)c3ccc(O)cc3n2)cc1C	9.14% (inactive)
COc1ccc(Nc2cc(C)c3ccccc3n2)cc1	-2.31% (inactive)
CC(=O)Nc1ccc(Nc2cc(C)c3ccccc3n2)cc1	-5.65% (inactive)
COC(=O)c1cc(Nc2cc(C)c3c(O)cccc3n2)cc(C(=O)OC)c1	-3.04% (inactive)
Cc1ccc(-c2cc(C(=O)OCC(=O)Nc3ncc(C(F)(F)F)cc3Cl)c3ccccc3n2)cc1	-6.32% (inactive)

SMILES	inhibition
O=C(CN1c2ccccc2S(=O)(=O)c2ccccc21)Nc1ccccc1F	2.92% (inactive)
CC(NC(=O)Cn1ncc(Cl)c(Cl)c1=O)C12CC3CC(CC(C3)C1)C2 (stereo not given)	-18.9% (inactive)
O=C(O)CN1C2=NCCCN2c2ccccc21	-7.68% (inactive)
O=C(CN1C2=NCCN2c2ccccc21)c1ccc(Br)s1	13.2% (inactive)
O=C(CN1C2=NCCCN2c2ccccc21)c1cccs1	9.76% (inactive)
O=C(CN1C2=NCCCN2c2ccccc21)c1ccc2c(c1)OCO2	28.1% (inactive)
CCOC(=O)Nc1cc(Br)c2c(c1)OCCO2	9.05% (inactive)
CCCC[C@@H]1C[C@H]1[C@@H](NC(=O)c1ccco1)c1ccc(C(=O)OC)cc1	-1.55% (inactive)
COc1ccc(CNC(=O)c2ccc3c(=O)n(-c4ccccc4)c(=O)[nH]c3c2)cc1	9.07% (inactive)
Cc1cccc2cc(CN(CCCO)C(=O)Nc3cccc(Cl)c3)c(=O)[nH]c12	-2.46% (inactive)
C=CCNc1nc(C(=O)OCC(=O)c2ccc(Cl)cc2)cs1	0.24% (inactive)
CS(=O)(=O)Nc1cccc(C2=NN(C(=O)c3ccc(F)cc3)C(c3cccs3)C2)c1 (stereo not given)	-1.48% (inactive)
O=C1C2C(C(=O)N1/N=C/c1ccc([N+](=O)[O-])o1)C1C=CC2C12CC2 (stereo not given)	-7.07% (inactive)
O=C1OCCN1/N=C/c1ccc([N+](=O)[O-])o1	-7.99% (inactive)
O=C(c1cc(S(=O)(=O)N2CCOCC2)c(Cl)cc1Cl)N1CCCCC1	-2.41% (inactive)
OC(COc1ccccc1)CN(Cc1ccccc1)CC(O)COc1ccccc1 (stereo not given)	-0.87% (inactive)
CCOc1ccc(-c2cc(C)[n+](CCN3CCOCC3)c(-c3ccc(OCC)cc3)c2)cc1	8.34% (inactive)
CCOc1ccc(-c2cc(C)[n+](CCO)c(-c3ccc(OCC)cc3)c2)cc1	-1.61% (inactive)
COC(=O)COc1ccc(C(=O)Cn2c(NCCCO)nc3ccccc32)cc1	4.11% (inactive)
Cc1ccc(C(=O)CCS(=O)(=O)c2ccc(Cl)cc2)cc1	2.23% (inactive)

SMILES	inhibition
Cc1ccc(C(=O)CCS(=O)(=O)c2ccc(Br)cc2)cc1	-6.22% (inactive)
COc1ccc(CC(=O)Oc2ccc(C(C)C)cc2)cc1S(=O)(=O)N1CCOCC1	5.73% (inactive)
Cc1ccc(S(=O)(=O)NN2C(=O)c3ccccc3NC2c2ccco2)cc1 (stereo not given)	-0.11% (inactive)
O=C(O)c1ccc2c(c1)N(Cc1ccccc1)C(=O)c1ccccc1S2=O (stereo not given)	-5.21% (inactive)
COc1ccc(CSc2nnnn2Cc2ccccc2)cc1OC	-8.33% (inactive)
COC(=O)C1=CO[C@@H](OC2OC(CO)C(O)C(O)C2O)[C@@H]2C(CO)=CC[C@H]12 (stereo not given in full)	-13% (inactive)
CN(C)C(=O)C12CCC(C)(C(=O)C1Br)C2(C)C (stereo not given)	7.02% (inactive)
FC(F)(F)c1cc(CCN2C(=S)NC[C@@H]2CC2CCCCC2)cc(C(F)(F)F)c1	-1.84% (inactive)
CCCC[C@@H]1CN=C(N)N1CCc1cc(C(F)(F)F)cc(C(F)(F)F)c1	11.5% (inactive)
NC1=NC[C@H](Cc2ccccc2)N1CCc1cc(C(F)(F)F)cc(C(F)(F)F)c1	-32.4% (inactive)
NC1=NC[C@H](c2ccccc2)N1CCc1cccc(F)c1	12.6% (inactive)
Cc1ccc(S(=O)(=O)N2CCCN(S(=O)(=O)c3ccc(C(F)(F)F)cc3)CC2)cc1	-17.3% (inactive)
Cc1nnc(N/N=C/c2c[nH]c3ccccc23)[nH]c1=O	-1.2% (inactive)
Cc1cc(=O)[nH]c(N/N=C/c2ccccn2)n1	18.1% (inactive)
Clc1cnc(N/N=C/c2ccncc2)c(Cl)c1	1.77% (inactive)
Cc1ccccc1C(=O)Nc1ccnn1C1CCN(CCCc2ccccc2)CC1	-1.21% (inactive)
CN(C)C(=O)c1sccc1Oc1ccc(F)cc1[N+](=O)[O-]	7.3% (inactive)
COC(=O)c1sccc1Oc1ccc(F)cc1[N+](=O)[O-]	4.41% (inactive)
COc1ccc(CSCC(=O)Nc2ccccc2SC)cc1	8.6% (inactive)
COc1cc2ncnc(NCCCN3CCOCC3)c2cc1OC	-4.12% (inactive)
